Only some compounds are listed: those with a hit (about 17% of all), similar ones and a draw of the others.
ClpP mod: qHTS Assay for Activators of ClpP; ATP-dependent Clp protease proteolytic subunit (Bacillus subtilis (strain 168)), P80244; purified B. subtilis ClpP, FRET peptide cleavage, 20 min; Potency, µM (highest dose often 57.5 µM), inactives show top-dose activity change, negative = active; actives 1.9% (n = 340,000); AID 651965, 2013; active = well fitted falling curve with a large enough effect; inconclusive = small, poorly fitted or top-dose-only effect; inactive = no such curve, though single readings can be large or run the other way; also: the source files actives as falling curves though it sought activators and does not explain the sign; nearly all actives have a fitted effect of over 65% in size
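FRET quenching reversal measured ClpP activation: 10 microg/mL B. subtilis ClpP at pH 8 with the FRET-FV decapeptide, read at 430 nm after 320 nm excitation. The 20-min minus 0-min signal was scaled between DMSO/no-enzyme wells and ADEP (5.8 microM final).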
TDP1 cell noCPT: qHTS for Inhibitors of human tyrosyl-DNA phosphodiesterase 1 (TDP1): qHTS in cells in absence of CPT | DT40 Tdp1-/- hTDP1 cells, no CPT, ATP luminescence, 48 h | actives 15% (n = 420,000) | Potency, µM (highest dose often 46.2 µM), for the others: at the highest dose activity change, negative = growth inhibition, hits mostly inhibitors; also: % is scaled to controls: 0 for no effect and ±100 for the full control effect; nearly all actives have a fitted effect of over 55% in size
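Luminescent ATP content (CellTiter-Glo) served as the growth readout. Knockout chicken DT40 cells expressing human TDP1 were exposed to compounds without camptothecin for a minimum 48 hr at 37 °C.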
TDP1 block: TDP1 (human) enzyme inhibition; Q9NUW8; Potency, µM (highest dose often 130 µM), inactives show at the top dose activity change, negative = inhibition, usual class: inhibitors; actives 0.28% (n = 350,000); recombinant TDP1, AlphaScreen DNA substrate cleavage; also: % is scaled to controls: 0 for no effect and ±100 for the full control effect; nearly all actives have a fitted effect of over 40% in size
Target sequence (Q9NUW8 whole entry, looked up): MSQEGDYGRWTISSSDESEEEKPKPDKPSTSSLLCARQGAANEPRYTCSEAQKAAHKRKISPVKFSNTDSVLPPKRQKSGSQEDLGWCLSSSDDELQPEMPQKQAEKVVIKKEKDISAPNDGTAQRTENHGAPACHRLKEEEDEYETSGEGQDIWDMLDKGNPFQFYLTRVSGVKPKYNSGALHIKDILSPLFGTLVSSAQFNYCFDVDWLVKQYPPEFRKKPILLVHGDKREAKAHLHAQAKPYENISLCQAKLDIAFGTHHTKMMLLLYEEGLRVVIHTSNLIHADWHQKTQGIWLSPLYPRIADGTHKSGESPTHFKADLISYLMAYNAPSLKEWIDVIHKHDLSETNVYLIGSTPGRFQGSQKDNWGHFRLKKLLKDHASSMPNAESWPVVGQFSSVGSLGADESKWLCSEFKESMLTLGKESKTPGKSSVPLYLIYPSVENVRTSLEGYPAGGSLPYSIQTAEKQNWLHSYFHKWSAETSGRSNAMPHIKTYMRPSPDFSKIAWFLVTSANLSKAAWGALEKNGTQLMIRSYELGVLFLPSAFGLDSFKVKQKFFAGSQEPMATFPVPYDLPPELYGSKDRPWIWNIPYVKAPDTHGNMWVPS
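AlphaScreen read-out: signal falls as enzyme removes the 3' tyrosine-FITC from a 5'-biotinylated DNA oligo (15 nM, 5 min, RT). Enzyme was E. coli-made recombinant Tdp1 at 1 nM, exposed to compound for 15 min beforehand; beads 10 ug/ml, 10 min.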
DT40 TDP1 CPT: growth inhibition of DT40 Tdp1-/-;hTDP1 cells with camptothecin (screen for TDP1 inhibitors) | chicken DT40 Tdp1-/-;hTDP1 cells + 20 nM CPT, ATP luminescence, 48 h | Potency, µM (titrated, usually from 46.2 µM), for the others: at the highest dose activity change, negative = growth inhibition, hits mostly inhibitors | actives 12% (n = 420,000) | AID 686979; also: % is scaled to controls: 0 for no effect and ±100 for the full control effect; nearly all actives have a fitted effect of over 55% in size
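Cell growth measured by CellTiter-Glo luminescence after a minimum 48 h, 37 C compound exposure with 20 nM CPT in Tdp1-knockout DT40 cells stably expressing hTDP1, seeded 400/well; qHTS titration format.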
Active calls of the source: *; ? = inconclusive; / = no result given. Unless noted, calls follow the shape of the dose curve; as a rule, active = well fitted curve in the direction sought with a large enough effect; inconclusive = small, poorly fitted or top-dose-only effect, or another doubt; inactive = no such curve, though single readings can be large; an effect the other way counts as inactive or inconclusive. Potency is read from the fitted curve at half-maximal effect.

SMILES | ClpP mod | TDP1 cell noCPT | TDP1 block | DT40 TDP1 CPT
CCOC(=O)C(C(=O)OCC)N(Cc1cc(OC)ccc1OC)C(=O)C1CC(CO[Si](C)(C)C(C)(C)C)=CN1C(=O)OC(C)(C)C (stereo not drawn) | / | / | 12% | /
Cc1nn2c(=O)cc(COC(=O)c3ccc(NC(=O)COc4ccccc4F)cc3)nc2s1 | 5% | 5.2µM* | 6% | 5.8µM*
c1ccc2c(C(c3nnnn3-c3ccc4c(c3)OCCO4)N3CCOCC3)ccnc2c1 (stereo not drawn) | 1% | -2% | / | 3%
COc1cc(C=NNC(=O)c2ccccc2-n2cccc2)ccc1O | 20µM* | ? | 4% | 26µM*
CC(=O)c1ccc(Nc2nc(C(N)C(C)C)cs2)cc1 (stereo not drawn) | -12% | ? | / | ?
CC(=O)NC1[C@H](O)C[C@@](O)(C(=O)O)O[C@H]1[C@H](O)[C@H](O)CO (stereo partly drawn) | / | / | -1% | /
Cc1ccc(Cl)cc1N1CCN(C(=O)Cc2csc(Nc3nc(=S)[nH]c4ccccc34)n2)CC1 | / | 15µM* | 8% | 13µM*
Fc1ccc(NC(=S)Nc2cccnc2)cc1Cl | -2% | 23µM* | 5% | ?
CN(c1ccc(Br)cc1)S(=O)(=O)c1ccc2[nH]cc(C(=O)NCCN3CCOCC3)c(=O)c2c1 | -18% | 12% | 5% | -21%
COc1cccc(NC(=O)[C@H](C)NC(=O)C2CCN(S(=O)(=O)c3ccc(C)cc3)CC2)c1 | / | -6% | / | -1%
CCn1cc(C(=O)N2CCN(c3ccccc3OC)CC2)c(=O)c2cc(S(=O)(=O)N3CCCCC3)ccc21 | -2% | -26% | 5% | -8%
O=C(CNCc1ccco1)Nc1ccc(Oc2ccccc2)cc1 | 1% | -7% | -3% | -22%
O=C1/C(=C/c2ccco2)SC(=S)N1CCC(=O)N1CCCCC1CCO (stereo not drawn) | 1% | 21µM* | 5% | -78%
CCc1ccc(C(O)c2ncc(-c3ccc(C)cc3)[nH]2)cc1 (stereo not drawn) | -4% | ? | / | ?
COc1ccc(CC(N)c2csc(Nc3ccc(C(C)=O)cc3)n2)cc1 (stereo not drawn) | -8% | 21µM* | / | 26µM*
COc1ccc(C2NC(=O)N(C)C3=C2C(=O)N(c2cccc(C(=O)O)c2)C3)cc1 (stereo not drawn) | ? | -5% | 6% | -13%
COc1ccccc1C(O)c1nccn1Cc1ccccc1 (stereo not drawn) | -4% | -2% | ? | -12%
CC(NC(=O)Nc1cc(Cl)ccc1Cl)c1c(-n2cccc2)sc2c1CCCC2 (stereo not drawn) | 0% | 18µM* | 6% | ?
COc1ccc2c(c1)c(=O)c(S(=O)(=O)c1ccc(C)cc1)cn2Cc1ccccc1C | 4% | 18µM* | 1% | ?
c1ccc(CCNc2ccc3c(c2)Cc2ccccc2-3)nc1 | / | ? | / | 9%
CC(C)c1ccc2c(c1)NC(c1ccc(F)cc1)=NC(c1cccs1)=N2 | -1% | ? | 12% | ?
O=C(Nc1ccccc1)Nc1cnccn1 | -14% | 16% | 5% | -8%
CCOC(=O)C1C(C)=C(Nc2ccc(OC)cc2)C(=O)N1c1ccc(OC)cc1 (stereo not drawn) | -12% | -1% | 3% | -3%
COc1ccc(C(=O)NC(c2ccc(Cl)cc2)c2cc(Cl)c3cccnc3c2O)cc1 (stereo not drawn) | 2% | 4.1µM* | 10% | 3.7µM*
CCC(=O)Nc1cccc2cccnc12 | -2% | 3% | 0% | 12%
Cc1ccc(Sc2ccc(N3CCCC(C(=O)Nc4ccc(F)cc4F)C3)nn2)cc1 (stereo not drawn) | 1% | 18µM* | 6% | 15µM*

Screening results (PubChem)
